# Data taken from the supplement of paper PMC6555819.
# How the values were obtained:
# Experiment in all cases: PBM binding z-score (relative to random genomic background probes); higher = stronger binding; sequences stand for … in GC…GCGATTGACAGCGTAGAATGAAGG
# [1] = tested on: FXR:RXRa (NR concentration 270 nM, RXRa partner concentration 90 nM)
# In short: (§1)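 On custom Agilent 4×180K arrays, double-stranded probes with 34-nt variable regions carried direct-repeat seeds, single-nucleotide variants, half-site ablations or random human genomic background. Ligand-free nuclear receptor dimers were applied for 1 h, and binding was read with antibodies against each partner (one per run). Binding z-scores come from regression-normalized fluorescence, with the random background probes as reference.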
# [2] = tested on: LXRa:RXRa (NR concentration 270 nM, RXRa partner concentration 90 nM)
# In short: as §1
# [3] = tested on: LXRa homodimer (NR concentration 270 nM)
# In short: as §1
# [4] = tested on: LXRb:RXRa (NR concentration 270 nM, RXRa partner concentration 90 nM)
# In short: as §1
# [5] = tested on: LXRb homodimer (NR concentration 270 nM)
# In short: as §1
# [6] = tested on: PPARa:RXRa (NR concentration 270 nM, RXRa partner concentration 90 nM)
# In short: as §1
# [7] = tested on: PPARg:RXRa (NR concentration 180 nM, RXRa partner concentration 90 nM)
# In short: as §1
# [8] = tested on: PPARg:RXRa 270nM:90nM, anti-RXR (NR concentration 270 nM, RXRa partner concentration 90 nM)
# In short: as §1
# [9] = tested on: PPARg:RXRa 30nM:10nM, anti-RXR (NR concentration 30 nM, RXRa partner concentration 10 nM)
# In short: as §1
# [10] = tested on: PPARg:RXRa 90nM:30nM, anti-RXR (NR concentration 90 nM, RXRa partner concentration 30 nM)
# In short: as §1
# [11] = tested on: PPARg:RXRa DBDmut IVT, anti-RXR (DBD mutation: RXRa K156A/R161A, NR concentration 270 nM, RXRa partner concentration 90 nM)
# In short: as §1
# [12] = tested on: PPARg:RXRa IVT, anti-PPARg (NR concentration 270 nM, RXRa partner concentration 90 nM)
# In short: as §1
# [13] = tested on: PPARg DBDmut:RXRa IVT, anti-PPARg (DBD mutation: PPARg1 K132A/R137A, NR concentration 270 nM, RXRa partner concentration 90 nM)
# In short: as §1
# [14] = tested on: PPARg DBDmut IVT, anti-PPARg (DBD mutation: PPARg1 K132A/R137A, NR concentration 270 nM)
# In short: as §1
# [15] = tested on: PPARg homodimer (NR concentration 180 nM)
# In short: as §1
# [16] = tested on: PXR:RXRa (NR concentration 270 nM, RXRa partner concentration 90 nM)
# In short: as §1
# [17] = tested on: PXR homodimer (NR concentration 270 nM)
# In short: as §1
# [18] = tested on: RARa:RXR (NR concentration 270 nM, RXRa partner concentration 90 nM)
# In short: as §1
# [19] = tested on: RARa homodimer (NR concentration 270 nM)
# In short: as §1
# [20] = tested on: RARb:RXRa (NR concentration 270 nM, RXRa partner concentration 90 nM)
# In short: as §1
Sequence,PBM binding z-score [1],PBM binding z-score [2],PBM binding z-score [3],PBM binding z-score [4],PBM binding z-score [5],PBM binding z-score [6],PBM binding z-score [7],PBM binding z-score [8],PBM binding z-score [9],PBM binding z-score [10],PBM binding z-score [11],PBM binding z-score [12],PBM binding z-score [13],PBM binding z-score [14],PBM binding z-score [15],PBM binding z-score [16],PBM binding z-score [17],PBM binding z-score [18],PBM binding z-score [19],PBM binding z-score [20]
CCTCGGAGGACAGAAGTTCAGAGCTGTCCGCTTT,-0.0968,0.116,-0.259,-0.479,-0.948,-0.198,-0.643,-0.616,-1.24,-0.788,-0.783,-0.951,-1.61,-1.82,-0.0548,0.556,-0.104,-0.223,-0.677,1.59
CCAGACAGGTGAAAGGAAACTCAGTCTGGTACGC,-0.00156,-0.109,-0.46,-0.0929,-0.489,0.52,0.81,1,-0.0154,0.657,1.07,0.474,-0.232,-0.58,0.283,-0.274,-0.261,0.0734,-0.148,0.522
GCTATTAGTTGAAAGGGCAAGCGAATGATTCTCG,0.532,0.54,-0.0155,0.379,-0.106,2.13,2.5,4.12,2.04,4.08,0.45,0.54,-0.251,0.055,1.28,0.469,0.0641,1.19,0.795,1.94
CGGCCAAGGTCAAGGTCAGTGAAAGAGACTCGAA,7.61,5.58,0.407,4.63,0.323,6.12,6.44,6.23,2.33,4.85,3.44,4.67,0.246,-0.532,3.93,5.02,0.799,5.17,1.18,5.71
TCGGGTAGGTTACCAATGGGGCATTCAGCTTTCT,0.661,1.91,0.192,1.61,0.113,1.22,0.0871,1.31,1.96,1.63,1.78,1.82,0.338,-0.222,0.725,0.647,-0.198,0.735,0.0772,1.41
CCGACTGGGGCATAAGGTTACCATGAGCCAGCCC,0.192,1.36,-0.247,0.153,-1.3,1.9,2.48,3.24,1.36,2.8,2.64,3.31,-0.794,-1.56,0.331,0.16,-0.667,1.16,0.564,1.55
CCGACTGGGGCAGAAAGCTTACCATACCATCCGG,-0.854,-0.845,-0.778,-0.743,-0.693,-0.683,0.434,-0.227,-0.693,-0.772,1.49,0.739,-1.01,-2.56,-0.236,-0.856,-0.585,-1.22,-0.188,-0.092
AGAGCGAGGGCACGCTGAGTTGATAGCAGAGTAG,0.547,0.397,-0.567,-0.142,-1.31,1.17,0.555,-0.0392,-0.58,-0.152,0.897,1.26,-0.714,-1.28,0.251,1.05,-0.217,0.737,-0.451,2.47
GATACAGGGTCAGCTCGAGGCCAGAGTATGGAAA,4.59,2.87,-0.199,2.4,-0.786,4.56,3.36,3.21,0.631,2.06,1.36,2.36,-0.23,-0.691,1.54,3.47,-0.0374,3.66,-0.0976,4.12
CGTCCAAGGTCAAGGTCAGTGATAGAGACTCGAA,7.73,5.59,1.52,4.55,0.758,6.02,6.2,6.15,2.73,4.98,3.79,4.5,1.28,0.138,4.99,5.05,1.18,5.44,2.41,5.73
CCTAGTTGGTCAGGATGTCACACACCGGATATGA,-0.184,-0.0235,0.256,0.227,0.348,0.0864,0.898,0.76,-0.14,0.424,0.536,1.16,0.182,0.583,1.42,0.0986,0.254,0.0158,1.18,0.798
TCATATAGGTAAACAGGTAAAAGTCCGTAAGTTA,1.11,1.14,0.519,0.863,0.214,1.98,2.49,3.29,4.26,3.85,4.45,3.81,1.35,1.75,0.996,0.894,0.723,1.14,1.5,0.628
CTTGAAAGGTCGTGCTCAGGTGAGTATACCAAAC,5.86,4.22,0.0529,4.1,0.221,5.03,2.74,3.62,0.962,2.69,0.999,2.01,1.03,0.763,1.71,3.72,0.102,4.53,0.107,3.99
TCGAGTAGGTGAGTCGGGGCATTCAGCCAACATA,-0.0608,-0.132,-0.66,0.164,-0.758,0.821,0.173,0.652,0.673,0.803,3.41,2.92,-0.294,-0.634,-0.137,-0.178,-0.0256,-0.138,-0.397,0.298
